{
  "source": "PubChem BioAssay (NCATS)",
  "note": "Records with an inconclusive call do not appear. The source made the active and inactive calls. Calls follow the shape of the dose curve; as a rule, active = well fitted cell-killing curve with a large enough effect; inconclusive = small, poorly fitted or top-dose-only effect, or effect the other way; inactive = no such curve, though single readings can be large or run the other way. Potency is read from the fitted curve at half-maximal effect.",
  "data": [
    {"test": "Quantitative High-Throughput drug screen in 47 multiple myeloma cell lines against the NCATS MIPE library collection: OPM1_PLB cell viability assay (AID 1918989); also: nearly all actives have a fitted effect of over 40% in size", "conditions": "CellTiter-Glo, 48 h; series mostly up to 45.8 µM", "procedure,_shortened": "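500 cells/well; MIPE 4.0 drugs pin-transferred; 48 h, 37C, 5% CO2. CellTiter-Glo, 5 min RT, luminescence. Controls: DMSO 100%, media 0%.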", "values": [
      {"smiles": "Cc1cn(-c2cc(NC(=O)c3ccc(C)c(Nc4nccc(-c5cccnc5)n4)c3)cc(C(F)(F)F)c2)cn1", "Potency": "inactive"},
      {"smiles": "COc1ccc(OC)c(-c2nnc3ccc(-c4ccc(OC)c(O[C@@H]5CCOC5)c4)nn23)c1", "Potency": "8.33 µM (active)"},
      {"smiles": "CNC(=O)c1ccc(-c2cnc3ncc(Cc4ccc5ncccc5c4)n3n2)cc1F", "Potency": "inactive"},
      {"smiles": "Cc1nc2ccc(CN(C)c3ccc(C(=O)N[C@@H](CCC(=O)O)C(=O)O)s3)cc2c(=O)[nH]1", "Potency": "0.469 µM (active)"},
      {"smiles": "C[C@@H]1CN(CC(=O)Nc2ccc3c(c2)Cc2cccc(-c4cc(=O)cc(N5CCOCC5)o4)c2S3)C[C@H](C)O1", "Potency": "16.6 µM (active)"},
      {"smiles": "CC(=O)c1c(C)c2cnc(Nc3ccc(N4CCNCC4)cn3)nc2n(C2CCCC2)c1=O", "Potency": "18.7 µM (active)"},
      {"smiles": "COc1cc(C)c(Sc2cnc(NC(=O)c3ccc(CNC(C)C(C)C)cc3)s2)cc1C(=O)N1CCN(C(C)=O)CC1", "note": "(stereo not given)", "Potency": "18.7 µM (active)"},
      {"smiles": "COC(=O)C1=C(C)NC(C)=C(C(=O)OCCN2CCN(C(c3ccccc3)c3ccccc3)CC2)C1c1cccc([N+](=O)[O-])c1", "note": "(stereo not given)", "Potency": "inactive"},
      {"smiles": "COc1cc2c(cc1-c1c(C)noc1C)ncc1[nH]c(=O)n([C@H](C)c3ccccn3)c12", "Potency": "1.48 µM (active)"},
      {"smiles": "CC(=O)OCCN1C(=O)c2c(C)nc3ccc(S(=O)(=O)N4CCOCC4)cc3c2C1=O", "Potency": "inactive"},
      {"smiles": "CC(=O)Nc1nc(C)c(-c2ccc(Cl)c(S(=O)(=O)NCCO)c2)s1", "Potency": "2.96 µM (active)"},
      {"smiles": "Nc1ccc(C(=O)c2cc3c(ccc4ccccc43)[nH]2)cc1", "Potency": "7.43 µM (active)"},
      {"smiles": "Nc1nc(NCCNc2ncc(-n3ccnc3)c(-c3ccc(Cl)cc3Cl)n2)ccc1[N+](=O)[O-]", "Potency": "5.26 µM (active)"},
      {"smiles": "Nc1ncnc2c1c(-c1cnc3[nH]ccc3c1)nn2C1CCCC1", "Potency": "0.59 µM (active)"},
      {"smiles": "CNc1nccc(-c2cccnc2Oc2cc(C(=O)Nc3cccc(C(F)(F)F)c3)ccc2C)n1", "Potency": "13.2 µM (active)"},
      {"smiles": "COc1cc(=C2C=c3ccccc3=N2)[nH]c1=Cc1[nH]c(C)cc1C", "Potency": "5.9 µM (active)"},
      {"smiles": "Nc1ccn([C@@H]2CS[C@H](CO)O2)c(=O)n1", "Potency": "inactive"},
      {"smiles": "O=C(O)Cn1nnc(-c2cc(N3CCC(Oc4cc(F)ccc4Br)CC3)no2)n1", "Potency": "inactive"},
      {"smiles": "Cn1cc(-c2[nH]c3cc(NC(=O)[C@H](N)C4CCCCC4)cc4c3c2C=NNC4=O)cn1", "Potency": "1.18 µM (active)"},
      {"smiles": "C[C@@]12O[C@@H](C[C@]1(O)CO)n1c3ccccc3c3c4c(c5c6ccccc6n2c5c31)CNC4=O", "Potency": "0.264 µM (active)"},
      {"smiles": "CN1CCN(c2cc(C(=O)Nc3ccc4c(c3)-c3c(c(C(N)=O)nn3-c3ccc(F)cc3)CC4)c(Cl)cn2)CC1", "Potency": "9.35 µM (active)"},
      {"smiles": "CCCCc1nc2cc(C=CC(=O)NO)ccc2n1CCN(CC)CC", "Potency": "0.148 µM (active)"},
      {"smiles": "Cn1c(CNc2ccc(C(=N)N)cc2)nc2cc(C(=O)N(CCC(=O)O)c3ccccn3)ccc21", "Potency": "inactive"},
      {"smiles": "O=C1CCC[C@@H]2[C@H]3CCC[N+]4([O-])CCC[C@@H](CN12)[C@@H]34", "note": "(stereo not given in full)", "Potency": "inactive"},
      {"smiles": "CC(C)c1ccc(Cn2ccc3c4c(N)nc(NC5CC5)nc4ccc32)cc1", "Potency": "1.87 µM (active)"},
      {"smiles": "O=C(C=Cc1cccnc1)NCCCCC1CCN(C(=O)c2ccccc2)CC1", "Potency": "0.0118 µM (active)"},
      {"smiles": "O=C(O)c1ccc2c(c1)nc(Nc1cccc(Cl)c1)c1ccncc12", "Potency": "9.35 µM (active)"},
      {"smiles": "Cc1ccc2nc(NC(=O)CSc3nc4c(c(=O)n3-c3ccccc3)SCC4)sc2c1", "Potency": "16.6 µM (active)"},
      {"smiles": "CC1=C(CO)C(=O)O[C@@H]([C@@H](C)[C@H]2CC[C@H]3[C@@H]4C[C@H]5O[C@]56[C@@H](O)C=CC(=O)[C@]6(C)[C@@H]4CC[C@]23C)C1", "Potency": "0.132 µM (active)"},
      {"smiles": "Cc1cc(Nc2nc(N[C@@H](C)c3ccc(F)cc3)c(C#N)cc2F)n[nH]1", "Potency": "1.32 µM (active)"}
    ]}
  ]
}
